Source: PubChem BioAssay AID1159580 (chemical genetic matrix, 2015)
Where “and” joins values, the source holds several entries; their conditions need not be identical. Equal entries are not always repeated. Out of some 5,500 compounds screened, about 2,000 (36%) were called active. Not shown: some 18% with an inconclusive outcome. Cut-off read from the data, not from the text of the source: active = normalized growth mostly below about 0.91 (no sharp cut-off); inconclusive = no clear call, values can overlap the other calls; inactive = mostly above about 0.92. The list shows a part of the results.

Assay: chemical genetic growth profiling, strain panel (AID 1159580);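 note: tested at 20 µM; growth read once vehicle control cultures reached saturation at 30 °C; 1 = growth at the plate median or of vehicle wells; lower values mean less growth of the strain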
Details: S. cerevisiae deletion strains, growth OD

Measured: normalized growth

CCOc1ccc(NC(C)=O)cc1
inactive: locus YAL013W, strain DEP1, active compounds read low 1.02 | locus YAL021C, strain ccr4, active compounds read low 1.01 | locus YAL026C, strain drs2, active compounds read low 1.01 | locus YAL030W, strain snc1, active compounds read low 1.02 | locus YBL061C, strain skt5, active compounds read low 1.02 | locus YBR009C, strain hhf1, active compounds read low 1.01 | locus YBR021W, strain FUR4, active compounds read low 0.963 | locus YBR023C, strain chs3, active compounds read low 1.01 | locus YBR171W, strain sec66, active compounds read low 1.02 | locus YBR229C, strain ROT2, active compounds read low 1 | locus YBR231C, strain swc5, active compounds read low 1.02 | locus YBR279W, strain paf1, active compounds read low 1.01 | locus YCL011C, strain gbp2, active compounds read low 1.02 | locus YCL016C, strain dcc1, active compounds read low 1.02 | locus YCL029C, strain bik1, active compounds read low 0.989 | locus YCL061C, strain MRC1, active compounds read low 1.01 | locus YCL069W, strain vba3, active compounds read low 1.02 | locus YCR088W, strain abp1, active compounds read low 1.02 | locus YDL005C, strain med2, active compounds read low 1.02 | locus YDL035C, strain GPR1, active compounds read low 0.997 | locus YDL040C, strain nat1, active compounds read low 1.01 | locus YDL074C, strain BRE1, active compounds read low 1.06 | locus YDL101C, strain DUN1, active compounds read low 1.01 | locus YDL134C, strain PPH21, active compounds read low 1 | locus YDL185W, strain tfp1, active compounds read low 0.959 | locus YDL192W, strain arf1, active compounds read low 0.991 | locus YDR001C, strain nth1, active compounds read low 1.02 | locus YDR069C, strain doa4, active compounds read low 1 | locus YDR101C, strain arx1, active compounds read low 0.998 | locus YDR137W, strain rgp1, active compounds read low 1.03 | locus YDR150W, strain NUM1, active compounds read low 0.991 | locus YDR159W, strain sac3, active compounds read low 1.01 | locus YDR162C, strain NBP2, active compounds read low 1.01 | locus YDR195W, strain ref2 1.02 | locus YDR297W, strain sur2, active compounds read low 1.02 | locus YDR318W, strain mcm21, active compounds read low 0.997 | locus YDR334W, strain swr1, active compounds read low 1.02 | locus YDR335W, strain msn5, active compounds read low 1.02 | locus YDR388W, active compounds read low 1 | locus YDR392W, strain spt3, active compounds read low 0.953 | locus YDR502C, strain sam2, active compounds read low 0.994 | locus YEL003W, strain gim4, active compounds read low 1.02 | locus YEL037C, strain rad23, active compounds read low 1.01 | locus YEL061C, strain CIN8 (second series), active compounds read low 1.02 | locus YEL061C, strain CIN8, active compounds read low 1.04 | locus YER015W, strain faa2, active compounds read low 1.01 | locus YER016W, strain bim1, active compounds read low 1 | locus YER110C, active compounds read low 0.979 | locus YER111C, strain swi4, active compounds read low 1.02 | locus YER155C, strain BEM2 (second series), active compounds read low 1.02 | locus YER155C, strain BEM2, active compounds read low 0.984 | locus YER167W, strain BCK2, active compounds read low 0.979 | locus YFR010W, strain ubp6, active compounds read low 1.02 | locus YGL078C, strain dbp3, active compounds read low 0.985 | locus YGL086W, strain mad1, active compounds read low 0.984 | locus YGL167C, strain pmr1, active compounds read low 1.02 | locus YGL173C, strain kem1, active compounds read low 1.01 | locus YGL227W, strain vid30, active compounds read low 1 | locus YGL240W, strain doc1, active compounds read low 1.02 | locus YGL248W, strain PDE1, active compounds read low 1.01 | locus YGL253W, strain hxk2, active compounds read low 1.01 | locus YGR078C, strain PAC10, active compounds read low 1 | locus YGR135W, strain pre9, active compounds read low 1 | locus YGR229C, strain SMI1, active compounds read low 1.02 | locus YGR252W, strain gcn5, active compounds read low 0.986 | locus YHR013C, strain ard1, active compounds read low 1.06 | locus YHR027C, strain rpn1, active compounds read low 1 | locus YHR030C, strain SLT2, active compounds read low 0.984 and 1.02 | locus YHR079C, strain IRE1 (second series), active compounds read low 0.995 | locus YHR079C, strain IRE1, active compounds read low 1.03 | locus YHR094C, strain hxt1, active compounds read low 0.975 | locus YHR129C, strain ARP1, active compounds read low 1.01 | locus YHR142W, strain chs7, active compounds read low 1.01 | locus YHR200W, strain rpn10, active compounds read low 0.992 | locus YIL066C, strain RNR3, active compounds read low 1 | locus YIL073C, strain SPO22, active compounds read low 0.916 | locus YIL125W, strain kgd1, active compounds read low 0.988 | locus YIR030C, strain dcg1, active compounds read low 1 | locus YJL092W, strain hpr5, active compounds read low 1.01 | locus YJL095W, strain BCK1 (second series), active compounds read low 1.01 | locus YJL095W, strain BCK1, active compounds read low 1.09 and 1.01 | locus YJL115W, strain asf1, active compounds read low 1.01 | locus YJL129C, strain trk1, active compounds read low 1.02 | locus YJL134W, strain LCB3, active compounds read low 0.985 | locus YJL154C, strain vps35, active compounds read low 1.01 | locus YJL164C, strain tpk1, active compounds read low 1.02 | locus YJL166W, strain qcr8, active compounds read low 1.02 | locus YJL168C, strain set2, active compounds read low 0.986 | locus YJL187C, strain SWE1 (second series), active compounds read low 0.996 | locus YJL187C, strain SWE1, active compounds read low 1.02 | locus YJR043C, strain POL32, active compounds read low 1.14 | locus YJR066W, strain TOR1, active compounds read low 0.961
